In PubChem BioAssay AID1159580 (chemical genetic matrix, 2015):
Hit rate of the full screen: of about 5,500 compounds, about 2,000 (36%) were called active. Not shown: some 18% with an inconclusive outcome. No stated cut-off is given here; in the data, active means normalized growth mostly below about 0.91 (no sharp cut-off); inconclusive means no clear call, values can overlap the other calls; inactive means mostly above about 0.92. Some of the results follow.

Test: chemical genetic growth profiling, strain panel (AID 1159580);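 further: tested at 20 µM; growth read once vehicle control cultures reached saturation at 30 °C; 1 = growth at the plate median or of vehicle wells; lower values mean less growth of the strain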
Details: S. cerevisiae deletion strains, growth OD

Measured: normalized growth

CC1=CCCC2C1(C)CCC(C)C2(C)CC/C(C)=C/C[n+]1cn(C)c2c(N)ncnc21 (centres undefined)
inactive: locus YAL021C, strain ccr4, hits give low values 0.944 | locus YAL030W, strain snc1, hits give low values 0.986 | locus YBL061C, strain skt5, hits give low values 1.01 | locus YBR009C, strain hhf1, hits give low values 0.928 | locus YBR023C, strain chs3, hits give low values 0.978 | locus YBR171W, strain sec66, hits give low values 0.977 | locus YBR231C, strain swc5, hits give low values 0.973 | locus YBR279W, strain paf1, hits give low values 0.96 | locus YCL011C, strain gbp2, hits give low values 0.943 | locus YCL016C, strain dcc1, hits give low values 0.932 | locus YCL069W, strain vba3, hits give low values 0.961 | locus YCR088W, strain abp1, hits give low values 0.991 | locus YDL005C, strain med2, hits give low values 0.984 | locus YDL040C, strain nat1, hits give low values 0.991 | locus YDR001C, strain nth1, hits give low values 0.976 | locus YDR069C, strain doa4, hits give low values 1.01 | locus YDR159W, strain sac3, hits give low values 1.06 | locus YDR195W, strain ref2 0.992 | locus YDR297W, strain sur2, hits give low values 0.996 | locus YDR334W, strain swr1, hits give low values 0.988 | locus YDR335W, strain msn5, hits give low values 0.955 | locus YEL003W, strain gim4, hits give low values 0.955 | locus YEL037C, strain rad23, hits give low values 0.987 | locus YEL061C, strain CIN8 (second series), hits give low values 0.976 | locus YER015W, strain faa2, hits give low values 0.963 | locus YER016W, strain bim1, hits give low values 0.994 | locus YER111C, strain swi4, hits give low values 0.984 | locus YFR010W, strain ubp6, hits give low values 0.996 | locus YGL167C, strain pmr1, hits give low values 0.976 | locus YGL173C, strain kem1, hits give low values 0.993 | locus YGL227W, strain vid30, hits give low values 0.985 | locus YGL240W, strain doc1, hits give low values 0.971 | locus YGL253W, strain hxk2, hits give low values 0.976 | locus YHR013C, strain ard1, hits give low values 0.917 | locus YHR027C, strain rpn1, hits give low values 1 | locus YHR030C, strain SLT2, hits give low values 0.946 | locus YHR079C, strain IRE1, hits give low values 0.951 | locus YHR142W, strain chs7, hits give low values 0.881 | locus YJL092W, strain hpr5, hits give low values 0.982 | locus YJL095W, strain BCK1 (second series), hits give low values 1.01 | locus YJL095W, strain BCK1, hits give low values 0.971 | locus YJL115W, strain asf1, hits give low values 0.978 | locus YJL129C, strain trk1, hits give low values 1 | locus YJL154C, strain vps35, hits give low values 0.983 | locus YJL164C, strain tpk1, hits give low values 0.935 | locus YJL166W, strain qcr8, hits give low values 0.963 | locus YJL187C, strain SWE1, hits give low values 0.991 | locus YJR066W, strain TOR1, hits give low values 0.94 | locus YKL160W, strain elf1, hits give low values 0.929 | locus YKR026C, strain gcn3, hits give low values 1.01 | locus YKR091W, strain srl3, hits give low values 0.977 | locus YLL001W, strain dnm1, hits give low values 0.908 | locus YLL026W, hits give low values 0.984 | locus YLL041C, strain sdh2, hits give low values 0.987 | locus YLR027C, strain aat2, hits give low values 0.986 | locus YLR113W, strain HOG1, hits give low values 0.891 | locus YLR221C, strain rsa3, hits give low values 1.02 | locus YLR258W, strain gsy2, hits give low values 0.969 | locus YLR262C, strain YPT6 (second series), hits give low values 1.03 | locus YLR320W, strain mms22, hits give low values 1 | locus YLR342W, strain FKS1, hits give low values 0.919 | locus YLR357W, strain rsc2, hits give low values 0.929 | locus YLR370C, strain arc18, hits give low values 0.961 | locus YLR384C, strain iki3, hits give low values 0.995 | locus YML120C, strain ndi1, hits give low values 0.931 | locus YMR058W, strain fet3, hits give low values 0.982 | locus YMR125W, strain sto1, hits give low values 0.936 | locus YMR129W, hits give low values 0.995 | locus YMR205C, strain PFK2, hits give low values 0.925 | locus YMR231W, strain pep5, hits give low values 1.02 | locus YNL183C, strain NPR1, hits give low values 0.968 | locus YNL209W, strain ssb2, hits give low values 0.932 | locus YNL248C, strain rpa49, hits give low values 0.98 | locus YNL322C, strain KRE1 (second series), hits give low values 0.996 | locus YNR049C, strain mso1, hits give low values 0.992 | locus YOR001W, strain rrp6, hits give low values 1.01 | locus YOR070C, strain gyp1, hits give low values 0.988 | locus YOR080W, strain dia2, hits give low values 1 | locus YOR083W, strain WHI5, hits give low values 0.908 | locus YOR106W, strain vam3, hits give low values 0.883 | locus YOR231W, strain MKK1, hits give low values 0.937 | locus YOR265W, strain rbl2, hits give low values 0.981 | locus YOR270C, strain vph1, hits give low values 0.95 | locus YPL051W, strain arl3, hits give low values 0.942 | locus YPL078C, strain atp4, hits give low values 0.896 | locus YPL106C, strain sse1, hits give low values 0.973 | locus YPL240C, strain hsp82, hits give low values 0.996 | locus YPL256C, strain CLN2, hits give low values 0.939
active: locus YAL026C, strain drs2, hits give low values 0.838 | locus YDR137W, strain rgp1, hits give low values 1.17 [resistant] | locus YDR392W, strain spt3, hits give low values 0.452 | locus YER155C, strain BEM2 (second series), hits give low values 0.644 | locus YNL071W, strain lat1, hits give low values 0.863 | locus YOR290C, strain snf2, hits give low values 0.844
